The values below come from PubChem BioAssay (EPA / NIEHS).

Structures are written as SMILES. Calls of active or inactive are those of the source. Rule for the calls: active = hit-call score of the fitted dose curve at least 0.9, where 1 is the maximum; inactive = score below 0.9.

Assay [1] is described as follows: ATG_M_61_CIS: Attagene CIS-FACTORIAL HepG2 Assay for M61 Transcription Factor (Internal Marker) (AID 2282937). The note with it: HepG2 Attagene CIS-FACTORIAL M61 internal marker reporter; actives raise or lower the signal. In a few lines:
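Endogenous transcription factor activity in HepG2 is read through transiently transfected cis-element reporter units. After 24 h dosing, RNA undergoes reverse transcription, PCR and primer extension with 6-FAM before capillary electrophoresis; DMSO-referenced bidirectional fit.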

Assay [2] is described as follows: ATG_EGR_CIS: Attagene CIS-FACTORIAL HepG2 Assay for human Early Growth Response 1 (EGR1) (AID 2282938). The note with it: HepG2 Attagene CIS-FACTORIAL EGR reporter mRNA; actives raise or lower the signal. In a few lines: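 Activity is taken as induction or loss of reporter mRNA versus DMSO, fitted bidirectionally. Transcripts from cis-regulated reporter units in transiently transfected HepG2 were measured after 24 h by RT-PCR with capillary electrophoresis.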

Assay [3] can be described thus: ATG_M_19_CIS: Attagene CIS-FACTORIAL HepG2 Assay for M19 Transcription Factor (Internal Marker) (AID 2282939). The conditions noted are these: HepG2 Attagene CIS-FACTORIAL M19 internal marker reporter; actives raise or lower the signal. In a few lines:
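Signals come from fluorescence of labelled reporter-specific PCR fragments resolved by capillary electrophoresis, following 24 h treatment of HepG2 cells transfected with cis-promoter reporter units; activity was fitted in both directions relative to DMSO.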

A short description of assay [4]: ATG_Ets_CIS: Attagene CIS-FACTORIAL HepG2 Assay for human Erythroblast Transformation Specific (ETS) (AID 2282941). The conditions noted are these: HepG2 ETS cis-reporter transcription, actives raise or lower the signal. In a few lines: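 HepG2 cells transiently transfected with cis-promoter reporter transcription units were dosed for 24 h; reporter mRNA was measured by RT-PCR, 6-FAM primer extension, HpaI digestion and capillary electrophoresis, with bidirectional fitting against DMSO baseline.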

A short description of assay [5]: ATG_FoxO_CIS: Attagene CIS-FACTORIAL HepG2 Assay for human Forkhead box O (FoxO) (AID 2282943). The note with it: HepG2 Attagene cis-reporter, FoxO element, mRNA; actives raise or lower the signal. The procedure, abridged:
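Values reflect reporter mRNA induction or loss in HepG2 cells 24 h post-dosing, fitted bidirectionally with DMSO as negative control and baseline. Detection used RT-PCR and fluorescence capillary electrophoresis.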

Assay [6] in a line: ATG_GATA_CIS: Attagene CIS-FACTORIAL HepG2 Assay for human GATA Binding Protein (AID 2282944). The conditions noted are these: HepG2 GATA cis-element reporter, Attagene multiplex mRNA; actives raise or lower the signal. In a few lines:
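After transfecting HepG2 cells with multiple cis-regulated reporter units, chemicals are dosed for 24 h; isolated RNA undergoes RT-PCR and fluorescent labeling before capillary electrophoresis, with activity expressed against DMSO.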

A short description of assay [7]: ATG_GLI_CIS: Attagene CIS-FACTORIAL HepG2 Assay for human Zinc Finger Protein GLI1 (AID 2282945). The conditions noted are these: HepG2, Attagene cis-factorial reporter mRNA, GLI element; actives raise or lower the signal. In a few lines:
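HepG2 cells transiently transfected with cis-promoter multiplexed reporter units report endogenous transcription factor activity. After 24 h chemical exposure, reporter mRNA was quantified by RT-PCR, 6-FAM labelling, HpaI digestion and capillary electrophoresis, with bidirectional fitting against DMSO.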

Assay [8] deals with Bile acid receptor (Homo sapiens) (UniProt Q96RI1). The assay is described as follows: ATG_IR1_CIS: Attagene CIS-FACTORIAL HepG2 Assay for human Nuclear Receptor Subfamily 1 Group H Member 4 (NR1H4), IR1 submotif (AID 2282946). The note with it: IR1 reporter transcription, actives raise or lower the signal. The procedure, abridged: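 Transient MRTU transfection, HepG2; 24 h dosing; RNA → RT-PCR → 6-FAM primer extension → HpaI digest → capillary electrophoresis fluorescence. Gain/loss of signal fitted relative to DMSO.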

Assay [9] in a line: ATG_GRE_CIS: Attagene CIS-FACTORIAL HepG2 Assay for human Glucocorticoid Response Elements (GRE) (AID 2282947). The conditions noted are these: HepG2 GRE cis-reporter, Attagene multiplex mRNA; actives raise or lower the signal. The procedure, abridged: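 Following 24 h chemical exposure of transiently transfected HepG2 cells, total RNA was reverse-transcribed and reporter cDNA amplified, fluorescently labelled and sized by capillary electrophoresis. Signal gain or loss was fitted relative to DMSO vehicle.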

Assay [10] in a line: ATG_M_06_CIS: Attagene CIS-FACTORIAL HepG2 Assay for M06 Transcription Factor (Internal Marker) (AID 2282950). The conditions noted are these: HepG2 Attagene CIS-FACTORIAL M06 internal marker reporter; actives raise or lower the signal. The procedure, abridged:
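HepG2 liver cells, 24 h exposure. Reporter transcripts from transfected cis-element constructs quantified by RT-PCR/capillary electrophoresis fluorescence. Bidirectional curve fit against DMSO.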

The target in assay [11] is Hepatocyte nuclear factor 6 (Homo sapiens) (UniProt Q9UBC0). Kind of assay: ATG_HNF6_CIS: Attagene CIS-FACTORIAL HepG2 Assay for human Hepatocyte Nuclear Factor 6 (HNF6) (AID 2282952). The note with it: HepG2 Attagene cis-factorial HNF6 reporter transcription; actives raise or lower the signal. The procedure, abridged: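 HepG2 cells transiently transfected with cis-element-driven multiple reporter transcription units, dosed 24 h; reporter mRNA quantified by RT-PCR, FAM primer extension, HpaI digestion and capillary electrophoresis; bidirectional fit versus DMSO baseline.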

In assay [12] the target is Heat shock factor protein 1 (Homo sapiens) (UniProt Q00613). The assay is described as follows: ATG_HSE_CIS: Attagene CIS-FACTORIAL HepG2 Assay for human Heat Shock Transcription Factor 1 (HSE) (AID 2282953). The note with it: HepG2 HSE cis-reporter, Attagene RNA transcription; actives raise or lower the signal. In a few lines: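 Endogenous transcription factor activity captured via cis-promoter reporter units transfected into HepG2; treatment lasted 24 h. Fluorescence intensity of reporter fragments analysed with bidirectional curve fitting, DMSO baseline.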

A short description of assay [13]: ATG_MRE_CIS: Attagene CIS-FACTORIAL HepG2 Assay for human Metal Responsive Element (MRE) (AID 2282954). The conditions noted are these: HepG2 MRE cis-reporter transcription, Attagene multiplex; actives raise or lower the signal. In a few lines: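 Step one: transfect HepG2 with cis-regulated reporter units. Step two: dose 24 h. Step three: isolate RNA, RT-PCR, 6-FAM label, HpaI digest, capillary electrophoresis. Fit bidirectionally to DMSO.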

Assay [14] in a line: ATG_PBREM_CIS: Attagene CIS-FACTORIAL HepG2 Assay for human Phenobarbital-responsive Enhancer Module (PBREM) (AID 2282955). The conditions noted are these: HepG2 PBREM cis-reporter, Attagene multiplexed transcription; actives raise or lower the signal. In a few lines:
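Cells were transfected with cis-element reporter units and treated for 24 h, after which RNA was extracted and reporter transcripts measured by RT-PCR and capillary electrophoresis.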

For assay [15], the target named is Paired box protein Pax-6 (Homo sapiens) (UniProt P26367). Kind of assay: ATG_Pax6_CIS: Attagene CIS-FACTORIAL HepG2 Assay for human Paired Box 6 (PAX6) (AID 2282956). The conditions noted are these: HepG2 CIS-FACTORIAL PAX6 reporter transcription, RNA readout; actives raise or lower the signal. The procedure, abridged:
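HepG2 cells transiently transfected with multiplexed cis-promoter reporter units (endogenous TF activity) were dosed for 24 h. Reporter mRNA was quantified by RT-PCR, 6-FAM labeling, HpaI digestion and capillary electrophoresis; bidirectional fitting versus DMSO baseline.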

The target of assay [16] is Hepatocyte nuclear factor 3-beta (Homo sapiens) (UniProt Q9Y261). Kind of assay: ATG_FoxA2_CIS: Attagene CIS-FACTORIAL HepG2 Assay for human Forkhead box A2 (FOXA2) (AID 2282942). The conditions noted are these: HepG2 cis-reporter transcription factor activity, 24 h; actives raise or lower the signal. In a few lines: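 Reporter transcript induction is measured by fluorescence after capillary electrophoresis of RT-PCR products from HepG2 cells exposed 24 h. Cis-regulated reporter units report endogenous factor activity; curves fitted both directions against DMSO.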

Assay [17] can be described thus: ATG_ISRE_CIS: Attagene CIS-FACTORIAL HepG2 Assay for human Interferon Regulatory Factor 1 (IRF1) binding to an Interferon-Stimulated Response Element (ISRE) (AID 2282948). The note with it: HepG2 ISRE cis-reporter (Attagene), mRNA transcription readout; actives raise or lower the signal. In a few lines:
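HepG2 cells transiently transfected with multiplexed cis-promoter reporter units; after 24 h compound exposure, reporter mRNA quantified by RT-PCR, FAM labelling, HpaI digestion and capillary electrophoresis. Bidirectional fit versus DMSO baseline.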

Assay [18] concerns the target Hypoxia-inducible factor 1-alpha (Homo sapiens) (UniProt Q16665). The assay is described as follows: ATG_HIF1a_CIS: Attagene CIS-FACTORIAL HepG2 Assay for human Hypoxia Inducible Factor 1 (HIF1A) (AID 2282951). The note with it: HepG2 Attagene cis-factorial HIF1a reporter transcription; actives raise or lower the signal. The procedure, abridged:
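Fluorescence intensity of capillary-separated, 6-FAM-labelled reporter amplicons gives mRNA induction in HepG2 cells carrying transfected cis-promoter reporter units; cells exposed 24 h, responses fitted up or down from DMSO.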

Assay [19] is described as follows: ATG_M_32_CIS: Attagene CIS-FACTORIAL HepG2 Assay for M32 Transcription Factor (Internal Marker) (AID 2282949).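 Note: background control marker of the multiplexed CIS panel rather than a real target.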 The note with it: HepG2 Attagene cis-factorial M32 reporter, mRNA; actives raise or lower the signal. In a few lines:
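Fluorescent capillary electrophoresis peaks of HpaI-digested, FAM-labelled RT-PCR reporter products give the signal. Source: transiently transfected human liver HepG2 cells, 24 h after chemical dosing; bidirectional fitting against DMSO.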

Sequence of Hepatocyte nuclear factor 6 (Homo sapiens) (Q9UBC0 whole entry, looked up): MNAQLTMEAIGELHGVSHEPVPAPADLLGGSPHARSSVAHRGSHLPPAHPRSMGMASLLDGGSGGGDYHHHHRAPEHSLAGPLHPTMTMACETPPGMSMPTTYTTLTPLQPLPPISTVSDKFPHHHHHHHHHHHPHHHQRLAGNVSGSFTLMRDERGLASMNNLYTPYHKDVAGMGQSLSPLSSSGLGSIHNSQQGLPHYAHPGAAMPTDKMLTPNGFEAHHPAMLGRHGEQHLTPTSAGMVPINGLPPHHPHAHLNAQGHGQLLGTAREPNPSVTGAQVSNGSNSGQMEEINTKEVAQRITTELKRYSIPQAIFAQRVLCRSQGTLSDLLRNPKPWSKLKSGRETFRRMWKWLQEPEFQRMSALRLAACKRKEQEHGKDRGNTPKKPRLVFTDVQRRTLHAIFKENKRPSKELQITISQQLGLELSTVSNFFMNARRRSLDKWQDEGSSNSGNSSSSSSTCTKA
Sequence of Hypoxia-inducible factor 1-alpha (Homo sapiens) (Q16665 whole entry, looked up): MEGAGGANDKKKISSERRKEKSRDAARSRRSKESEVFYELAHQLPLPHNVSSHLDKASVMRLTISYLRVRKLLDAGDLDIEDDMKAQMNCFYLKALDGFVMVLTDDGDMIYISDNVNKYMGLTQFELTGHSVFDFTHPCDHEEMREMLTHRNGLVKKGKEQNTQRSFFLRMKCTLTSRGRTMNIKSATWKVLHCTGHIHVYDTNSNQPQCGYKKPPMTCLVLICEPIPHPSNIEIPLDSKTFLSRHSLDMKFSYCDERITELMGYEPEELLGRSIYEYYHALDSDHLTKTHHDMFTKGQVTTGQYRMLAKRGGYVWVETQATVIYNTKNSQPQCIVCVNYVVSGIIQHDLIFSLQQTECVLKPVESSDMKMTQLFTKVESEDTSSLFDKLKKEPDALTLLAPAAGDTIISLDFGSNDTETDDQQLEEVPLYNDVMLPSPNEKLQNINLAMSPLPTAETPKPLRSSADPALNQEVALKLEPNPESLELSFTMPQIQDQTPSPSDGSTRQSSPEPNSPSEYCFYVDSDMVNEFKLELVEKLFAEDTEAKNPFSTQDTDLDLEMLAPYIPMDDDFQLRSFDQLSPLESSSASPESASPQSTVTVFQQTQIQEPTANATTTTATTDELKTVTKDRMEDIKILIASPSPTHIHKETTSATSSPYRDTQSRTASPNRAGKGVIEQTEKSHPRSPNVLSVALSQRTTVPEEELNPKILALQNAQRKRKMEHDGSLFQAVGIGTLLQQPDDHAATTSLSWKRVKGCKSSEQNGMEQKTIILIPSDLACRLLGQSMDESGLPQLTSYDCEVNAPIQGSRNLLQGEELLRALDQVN
Sequence of Heat shock factor protein 1 (Homo sapiens) (Q00613 whole entry, looked up, the tested form may be a part): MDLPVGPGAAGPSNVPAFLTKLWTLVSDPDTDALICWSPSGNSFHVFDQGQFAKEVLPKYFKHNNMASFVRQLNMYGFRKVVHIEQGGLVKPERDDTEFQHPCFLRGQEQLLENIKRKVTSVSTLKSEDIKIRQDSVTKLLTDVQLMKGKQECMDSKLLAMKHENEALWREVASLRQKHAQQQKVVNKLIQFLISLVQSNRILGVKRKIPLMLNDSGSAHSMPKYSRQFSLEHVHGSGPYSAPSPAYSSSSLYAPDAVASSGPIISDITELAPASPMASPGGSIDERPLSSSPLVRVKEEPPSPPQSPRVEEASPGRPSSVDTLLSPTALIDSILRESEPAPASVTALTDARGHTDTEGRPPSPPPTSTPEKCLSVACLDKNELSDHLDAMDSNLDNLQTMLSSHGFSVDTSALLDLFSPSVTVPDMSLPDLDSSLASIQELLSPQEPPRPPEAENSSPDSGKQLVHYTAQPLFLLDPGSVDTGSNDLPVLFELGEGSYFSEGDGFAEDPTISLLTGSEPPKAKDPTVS
Sequence of Paired box protein Pax-6 (Homo sapiens) (P26367 whole entry, looked up): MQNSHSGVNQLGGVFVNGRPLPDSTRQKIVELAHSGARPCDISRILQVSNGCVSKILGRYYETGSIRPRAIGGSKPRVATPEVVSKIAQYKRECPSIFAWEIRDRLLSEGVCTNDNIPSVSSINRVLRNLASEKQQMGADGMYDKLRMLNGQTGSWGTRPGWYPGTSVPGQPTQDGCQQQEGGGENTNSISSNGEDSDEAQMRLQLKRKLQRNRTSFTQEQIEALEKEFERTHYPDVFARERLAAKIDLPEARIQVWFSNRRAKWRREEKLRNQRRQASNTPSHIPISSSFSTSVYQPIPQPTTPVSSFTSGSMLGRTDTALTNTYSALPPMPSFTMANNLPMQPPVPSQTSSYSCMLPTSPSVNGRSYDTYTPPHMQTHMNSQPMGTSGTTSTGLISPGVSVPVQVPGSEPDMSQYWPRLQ
Sequence of Bile acid receptor (Homo sapiens) (Q96RI1 whole entry, looked up): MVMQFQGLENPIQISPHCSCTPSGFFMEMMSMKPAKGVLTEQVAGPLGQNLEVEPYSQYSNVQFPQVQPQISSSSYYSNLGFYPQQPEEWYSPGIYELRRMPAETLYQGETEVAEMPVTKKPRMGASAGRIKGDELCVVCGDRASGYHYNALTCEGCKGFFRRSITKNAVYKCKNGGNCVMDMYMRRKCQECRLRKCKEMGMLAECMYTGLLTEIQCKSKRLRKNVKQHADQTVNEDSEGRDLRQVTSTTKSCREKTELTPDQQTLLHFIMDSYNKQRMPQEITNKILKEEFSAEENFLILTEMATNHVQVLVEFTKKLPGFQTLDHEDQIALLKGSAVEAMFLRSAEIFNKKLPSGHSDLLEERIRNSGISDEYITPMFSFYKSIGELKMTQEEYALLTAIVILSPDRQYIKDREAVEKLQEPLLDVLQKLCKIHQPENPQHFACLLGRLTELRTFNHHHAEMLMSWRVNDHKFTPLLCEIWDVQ
Sequence of Hepatocyte nuclear factor 3-beta (Homo sapiens) (Q9Y261 whole entry, looked up): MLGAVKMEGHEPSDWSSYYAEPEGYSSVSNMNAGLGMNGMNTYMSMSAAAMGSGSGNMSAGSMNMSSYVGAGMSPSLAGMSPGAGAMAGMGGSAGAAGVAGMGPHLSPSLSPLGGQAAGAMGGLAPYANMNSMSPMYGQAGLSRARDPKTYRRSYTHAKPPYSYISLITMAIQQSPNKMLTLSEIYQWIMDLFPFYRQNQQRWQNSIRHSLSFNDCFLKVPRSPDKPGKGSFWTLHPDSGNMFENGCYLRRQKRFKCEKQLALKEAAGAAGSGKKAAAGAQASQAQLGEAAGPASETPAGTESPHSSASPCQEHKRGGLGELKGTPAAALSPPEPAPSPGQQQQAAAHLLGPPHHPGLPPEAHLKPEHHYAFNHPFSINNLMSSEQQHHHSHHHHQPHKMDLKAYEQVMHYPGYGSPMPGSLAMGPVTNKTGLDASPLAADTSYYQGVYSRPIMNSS

As to `Clc1cnc(Oc2ccc(Oc3ncc(Cl)cc3Cl)cc2)c(Cl)c1`, the outcome in assay [1], in [2], in [3], in assay [4], in assay [5] and in [6] was inactive. For the same molecule, the molecule was classed as inactive in assay [7], in [8], in assay [9], in assay [10], in assay [11] and in assay [12]. The result in assay [13], in assay [14] and in assay [15] was inactive.
Consider `Cc1cccc(OP(=O)(Oc2cccc(C)c2)Oc2cccc(C)c2)c1`, for which the result in [1], in assay [2], in [3], in assay [16], in [6] and in [7] was inactive. In addition, the molecule was classed as inactive in assay [8], in assay [9], in assay [17], in [10], in [18] and in assay [11]. Further, the result in assay [12], in [13], in [14] and in [15] was inactive.
In general, AC50 refers to the concentration at which the activity in the assay is half-maximal. With `CC(C)(C)c1ccccc1O`, the result in [1], in assay [3], in assay [5], in assay [6], in assay [7] and in [9] was inactive. The molecule was called inactive in assay [17], in assay [10] and in assay [14]. Besides, the AC50 was 156 µM (active) in assay [2]; 170 µM (active) in [19]; 182 µM (active) in [18]; 147 µM (active) in assay [11]; 149 µM (active) in assay [13]; 165 µM (active) in [15].
In the case of `C=CC(Cl)CCl` (configuration not stated), the result in assay [1], in assay [2], in assay [3], in assay [16], in assay [5] and in assay [6] was inactive. The molecule was called inactive in [7], in assay [8], in assay [9], in assay [17], in assay [10] and in assay [18]. In addition, the molecule was called inactive in [11], in [13], in assay [14] and in [15].
With `Brc1c(Br)c(Br)c(Oc2c(Br)c(Br)c(Br)c(Br)c2Br)c(Br)c1Br`, the call in assay [1], in [2], in assay [3], in [4], in assay [5] and in [6] was inactive. Also, the result in assay [7], in [8], in assay [9], in [17], in assay [19] and in assay [10] was inactive. The call in assay [18], in assay [11], in assay [12], in assay [13], in assay [14] and in [15] was inactive.
Consider `OCCCCO`, for which the molecule was classed as inactive in assay [1], in assay [2], in [3], in assay [4], in assay [16] and in assay [5]. Also, the result in assay [6], in assay [7], in [8], in assay [9], in assay [17] and in [10] was inactive. Besides, the call in [18], in assay [11], in assay [13], in assay [14] and in assay [15] was inactive.
Turning to `COCCl`, the outcome in assay [1], in assay [2], in assay [3], in [4], in assay [16] and in [5] was inactive. For the same molecule, the result in [7], in [8], in assay [9], in [17], in [19] and in assay [10] was inactive. The result in assay [18], in assay [11], in assay [12], in assay [13], in assay [14] and in assay [15] was inactive.
With `CNC(=O)N(C)c1nc2ccccc2s1`, the outcome in [1], in [2], in [3], in assay [4], in assay [5] and in assay [7] was inactive. Besides, the molecule was classed as inactive in [8], in assay [9], in assay [17], in assay [19], in assay [10] and in [18]. In addition, the outcome in assay [11], in assay [13], in [14] and in [15] was inactive.
With `O=c1nc(O)n(Cl)c(=O)n1Cl`, the molecule was called inactive in assay [1], in [2], in assay [3], in assay [4], in assay [16] and in assay [6]. Moreover, the call in assay [7], in assay [9], in assay [17], in [19], in assay [10] and in [18] was inactive. In addition, the call in assay [11], in assay [12], in assay [13] and in assay [15] was inactive.
